# Several values for one entry are separate records, joined by “and”; a condition that tells them apart may be missing. Equal values may be shown once. This is part of a sample that, as a whole, favours compounds with a hit. Of some 83,000 tested, about 20% had one in any assay.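 Method: cells in 96-well plates; compound added at one concentration; 48 h incubation; percent growth measured; values under 10 scored active.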 A number with no mark means an inactive call. Activity calls are given as the source filed them.
# Tested on: SW-620 colon
# Test: NCI-60 one-dose screen, 48 h (100 = growth as untreated, 0 = no growth, -100 = all killed)
# Settings: 4.75 µM
# Method: Growth inhibition of the SW-620 human tumor cell line is measured as a screen for anti-cancer activity. Cells are grown in 96 well plates and exposed to the test compound for 48 hours. Compounds are tested at a single concentration, which is 10^-5 M for most compounds. The reported endpoint is percent growth (GI% or GIPRCNT), where numbers from 0 - 100% represent growth inhibition, and numbers from -100% - 0 represent cell death. For example, a value of 40 represents 60% growth inhibition. A value of 0 means no net growth occurred over the course of the experiment. A value of -40 indicates 40% of cells at the beginning of the experiment died by the end of the experiment. A value of -100 means all cells are dead at the end of the experiment.
# NCI-60 Human Tumor Cell Lines Screen was performed using the standard one-dose NCI protocol, which is described in more detail at https://dtp.cancer.gov/discovery_development/nci-60/default.htm.
# Compounds with GIPRCNT values below 10 were considered active. Activity score was based on GIPRCNT using the following formula: […]
# Score is 0 for GIPRCNT values of 100 or above, 50 for GIPRCNT values of 0, and 100 for GIPRCNT values of -100.
row,Structure (SMILES),growth
1,CC(=O)OCC1OC([S-])C(OC(C)=O)C(OC(C)=O)C1OC(C)=O.[Au+].c1ccc(CN2[CH-]N(Cc3ccccc3)C(c3ccccc3)=C2c2ccccc2)cc1,-33% (active)

# Same assay, conditions: 10 µM
row,Structure (SMILES),growth
1,CC(=O)OCC1OC([S-])C(OC(C)=O)C(OC(C)=O)C1OC(C)=O.[Au+].c1ccc(CN2[CH-]N(Cc3ccccc3)C(c3ccccc3)=C2c2ccccc2)cc1,-17.6% (active)
2,O=C(O)CCCc1ccc(N(CCCl)CCCl)cc1,86.5% and 82.8%

# Same assay, conditions: 10 µM unless noted
row,Structure (SMILES),growth
1,S=P(SP(=S)(c1ccccc1)c1ccccc1)(c1ccccc1)c1ccccc1,99.3%
2,CC[C@H](C)[C@H](NC(=O)[C@H]1CCCCN1C)C(=O)N(C)[C@H](C[C@@H](OC(C)=O)c1cccc(C(=O)N[C@@H](Cc2ccccc2)C[C@H](C)C(=O)OC)n1)C(C)C,24.6%
3,CO/N=C1\CC[C@]2(C)[C@H]3CC[C@]4(C)C(=O)CC[C@H]4[C@@H]3C[C@@H]3SC(N)=N[C@@]32C1,106%
4,O=C(O)c1cc([N+](=O)[O-])cc([N+](=O)[O-])c1,105%
5,CC[C@H](C)[C@H](NC(=O)C12CC(NC)(C1)C2)C(=O)N(C)[C@H](C[C@@H](OC(C)=O)c1nc(C(=O)N[C@@H](Cc2ccccc2)C[C@H](C)C(=O)OC)cs1)C(C)C,39.5%
6,N#CC(N)c1ccccc1 (stereo unspecified),103%
7,CN(C)c1ccc([N+](=O)[O-])c([N+](=O)[O-])c1,101% and 111%
8,COc1cc(/C=C\[N+](=O)[O-])ccc1OCc1ccccc1,47.4%
9,CC[CH2][Sn]([Cl])([Cl])[CH2]CC.Oc1ccccc1C=NCCN=Cc1ccccc1O,2.07% (active) and -59.7% (active)
10,COCC1OC2OC3C(COC)OC(OC4C(COC)OC(OC5C(COC)OC(OC6C(COC)OC(OC7C(COC)OC(OC8C(COC)OC(OC1C(O)C2O)C(O)C8O)C(O)C7O)C(O)C6O)C(O)C5O)C(O)C4O)C(O)C3O (stereo unspecified) (tested in a mixture with another compound),109%
11,C[C@H](O)CCC(=O)c1ccoc1,105%
12,COC(=O)CCP(CCC(=O)OC)c1ccccc1,105%
13,N[C@@H](CCC(=O)CCl)C(=O)O,97.9% [20 µM]
14,N#CCC(=O)c1ccccc1,97.6%
15,CN1CCC2(CC1)C(C#N)C(=O)NC(=O)C2C#N (stereo unspecified),108%
16,CCCN1C(=O)NC(=O)C(CC)(N2C(=O)c3c(F)c(F)c(F)c(F)c3C2=O)C1=O (stereo unspecified),-92.9% (active)
17,CC1=CC(=Nc2ccc(N(CCCl)CCCl)cc2)C=C(C)C1=O,3.05% (active)
18,CC12CCC3C(CCC4CC(O)CCC43C)C1CCC2=O (stereo unspecified),109%
19,C=CC1CN2CCC1CC2C(O)c1ccnc2ccccc12 (stereo unspecified),112%

row,Structure (SMILES),growth
1,C/C(=C(\c1ccc(OCCN2CCOCC2)cc1)c1ccc(OC(=O)Cc2ccccc2)cc1)c1ccc(Cl)cc1,98.6%
2,O=C=Nc1ccc(Br)cc1,103%
3,CCCCCCCCCCCCCCCC[n+]1ccccc1,-84.8% (active) and -29.2% (active)
4,C=C1C(=O)OC2CC3(C)OC3C3OC3C3=CC(OC3=O)C12 (stereo unspecified),3.21% (active) and 7.75% (active)
5,C[C@]12CCc3sc(Nc4ccc(OC(F)(F)F)cc4)nc3C1=CC[C@@H]1[C@@H]2CC[C@]2(C)C(=O)CC[C@@H]12,43.3%
6,O=[N+]([O-])c1cc(Cl)c(Cl)cc1Cl,100% and 105%
7,CC(=O)Cc1ccc2c(c1)OCO2,110%
8,O=C(Cc1ccccc1)c1ccccc1,96.6%
9,CCOP(=O)(NC)OCC,108%
10,C[C@]12CCc3sc(Nc4ccc(O)cc4)nc3C1=CC[C@@H]1[C@@H]2CC[C@]2(C)C(=O)CC[C@@H]12,-32.2% (active)
11,O=[N+]([O-])c1ccc(P(=O)(O)O)cc1,105%
12,O=C1C=C(N2CC2)c2ccccc2C1=O,68.4%
13,Nc1ccc(S(=O)(=O)F)cc1,105%
14,CCCn1cc2c3c(cccc31)[C@H]1C[C@@H](C)CN(C)[C@@H]1C2,90.1%
15,O=[N+]([O-])c1ccc(OCc2ccc(S(=O)(=O)F)c(Cl)c2)c(Cl)c1,98.8%
16,C/C(=N/OC(=O)N(C)C)c1ccc(Cl)c(Cl)c1,115%
17,O=P(O)(Nc1ccccc1)Nc1ccccc1,86.2%
18,O=C(NC1=NCC[Se]1)c1ccccc1O,72.9%

# Same assay, conditions: 75 µM
row,Structure (SMILES),growth [%]
1,O=C(O)CCCc1ccc(N(CCCl)CCCl)cc1,51.3

# Source: PubChem BioAssay (NCI)
